Experimental data published in PubChem BioAssay.
Values joined by “and” are separate entries in the source; they are usually repeats but may differ in a detail not shown here. Identical values can stand only once. Active and inactive are the calls of the source. Cut-off read from the data, not from the text of the source, unless noted: active = inhibition above about 80%; inactive = the rest.

What was measured:
[1] = LFS_MB_P medulloblastoma growth inhibition, cell-based, chromothripsis tumors, cisplatin or BGB combos (AID 1671449); conditions: LFS_MB_P medulloblastoma cells;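 note: cells exposed for 96 hours; 0% = vehicle DMSO and 100% = killing by high DMSO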
[2] = HDN33 neuroblastoma growth inhibition, cell-based, chromothripsis tumors, cisplatin or BGB combos (AID 1671450); conditions: HDN33 neuroblastoma cells, stronger effect = higher value;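 note: cells exposed to compound for four days; 0% = vehicle DMSO and 100% = cell killing by high DMSO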
[3] = ICB984 medulloblastoma cell growth inhibition, synergistic combos for chromothripsis tumors, cisplatin or BGB combos (AID 1671451; call rule not given here;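 note: cells exposed for 96 hours before readout; 0% = vehicle DMSO and 100% = killing by high DMSO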); conditions: ICB984 medulloblastoma cells, drug combinations, stronger effect = higher value
[4] = LFS_MB_1R medulloblastoma cell growth inhibition, synergistic combos for chromothripsis tumors, cisplatin or BGB combos (AID 1671452); conditions: LFS_MB_1R medulloblastoma cells, stronger effect = higher value;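 note: cells exposed for 96 hours before readout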
[5] = HTB85 osteosarcoma cell growth inhibition, synergistic combos for chromothripsis tumors, BGB or cisplatin IC20 combos (AID 1671453); conditions: HTB85 osteosarcoma cells, drug combinations, stronger effect = higher value;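 note: cells exposed for 96 hours before readout; 0% = vehicle DMSO and 100% = high DMSO killing control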
[6] = CRL2098 osteosarcoma cell growth inhibition, synergistic combos for chromothripsis tumors, BGB or cisplatin IC20 combos (AID 1671454); conditions: CRL2098 osteosarcoma cells, drug combinations, stronger effect = higher value;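 note: cells exposed for 96 h before readout; 0% = vehicle DMSO and 100% = killing by high DMSO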
[7] = HD-MB03 medulloblastoma cell growth inhibition, synergistic combos for chromothripsis tumors, BGB or cisplatin IC20 combos (AID 1671455; in the data active = inhibition above about 83%;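 note: 0% = vehicle DMSO and 100% = high DMSO as cytotoxic control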); conditions: HD-MB03 medulloblastoma cells, stronger effect = higher value
[8] = UWB1.289 ovarian carcinoma cell growth inhibition, synergistic combos for chromothripsis tumors, BGB or cisplatin combos (AID 1671456); conditions: UWB1.289 ovarian carcinoma cells, stronger effect = higher value;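 note: cells exposed to compound for four days; 0% = vehicle DMSO and 100% = killing by high DMSO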
[9] = LFS_MB_2R medulloblastoma cell growth inhibition, synergistic combos for chromothripsis tumors, cisplatin combos (AID 1671457); conditions: LFS_MB_2R medulloblastoma cells, stronger effect = higher value;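 note: cells exposed to compound for four days before readout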
[10] = MDA-MB-436 breast carcinoma cell growth inhibition, synergistic combos for chromothripsis tumors, BGB or cisplatin combos (AID 1671458; call rule not given here;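 note: cells exposed for 96 hours; 0% = vehicle DMSO and 100% = killing by high DMSO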); conditions: MDA-MB-436 breast carcinoma growth inhibition, drug combinations, stronger effect = higher value
[11] = UWB1.289_BRCA1 ovarian cancer growth, cell-based, BGB or cisplatin combinations (AID 1671459); conditions: UWB1.289 BRCA1 ovarian carcinoma, drug combinations, stronger effect = higher value
[12] = human astrocyte viability loss, single and combined drugs, cytotoxicity control for chromothriptic childhood tumor combination screen, cell-based, BGB or cisplatin IC20 combos (AID 1671460); conditions: Human astrocytes, drug combinations, stronger effect = higher value;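 note: cells exposed to compounds for 96 hours before viability readout; 0% = vehicle and 100% = killing control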
[13] = growth inhibition of BT084 medulloblastoma cells, cell-based, ICGC_MB145, cisplatin and BGB IC40 combos (AID 1671461); conditions: drug combinations, stronger effect = higher value;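 note: cells exposed to drugs for 96 hours; 0% = vehicle DMSO and 100% = high DMSO full killing control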
[14] = growth inhibition of RCMB18 medulloblastoma cells, cell-based, cisplatin and BGB IC40 combos (AID 1671462); conditions: stronger effect = higher value;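 note: cells exposed to compound for four days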
[15] = growth inhibition of CRL1545 osteosarcoma cells, cell-based, cisplatin and BGB IC20 combos (AID 1671464); conditions: stronger effect = higher value;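 note: cells exposed to compound for 96 hours before readout; 0% = vehicle DMSO and 100% = high DMSO killing control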
[16] = measured here: combination with BGB IC40, at 0.05 µM
[17] = measured here: with BGB IC20 combination, at 0.5 µM
[18] = measured here: with cisplatin IC20 combination, at 0.5 µM
[19] = measured here: combination with cisplatin, at 0.5 µM
[20] = measured here: combination with cisplatin, at 5 µM

## Nc1nc(F)nc2c1ncn2C1OC(CO)C(O)C1O (stereo not drawn)
[1]; at 0.5 µM, stronger effect = higher value
  inhibition: -23.4% (inactive) and 5.5% (inactive)
[1]; measured here: combination with BGB IC20, at 0.005 µM
  inhibition: -13.1% and 10.2%
[1]; measured here: combination with BGB IC40, at 0.005 µM
  inhibition: -4.16% and 17.3%
[1]; [16]
  inhibition: -14.8% and 4.66%
[1]; measured here: combination with cisplatin, at 0.5 µM, stronger effect = higher value
  inhibition: -27.4% and 14.8%
[1]; measured here: combination with cisplatin, at 5 µM, stronger effect = higher value
  inhibition: 85.8% and 94.5%
[2]; BGB combo, at 5 µM
  inhibition: 27.6% and 14.7%
[2]; at 0.5 µM
  inhibition: -7.43% (inactive) and -36.4% (inactive)
[2]; cisplatin combo, at 5 µM
  inhibition: 20.8% and 7.89%
[2]; [17]
  inhibition: 3.36% and -26.3%
[2]; [18]
  inhibition: -16.4% and -54.5%
[2]; single agent, at 5 µM
  inhibition: 45.6% and 12.3%
[3]; BGB IC20 combo, at 0.005 µM
  inhibition: 20.7% and -6.33%
[3]; BGB IC40 combo, at 0.005 µM
  inhibition: -14.7% and -39.6%
[3]; BGB IC40 combo, at 0.05 µM
  inhibition: 0.533% and 4.89%
[3]; at 0.5 µM
  inhibition: -14.3% (inactive) and -20.5% (inactive)
[3]; cisplatin combo, at 0.05 µM
  inhibition: -3.04% and 2.23%
[3]; cisplatin combo, at 0.5 µM
  inhibition: -8.41% and -26.1%
[3]; cisplatin combo, at 5 µM
  inhibition: -23% and -33%
[3]; measured here: 5 uM single agent, at 5 µM
  inhibition: -7.66% and -8.57%
[4]; at 0.5 µM
  inhibition: -2.13% (inactive) and -19.9% (inactive)
[4]; [16]
  inhibition: 3.73% and -32%
[4]; [19]
  inhibition: 9.09% and -1.53%
[4]; [20]
  inhibition: 76.5% and 57.3%
[5]; at 0.5 µM
  inhibition: 3.43% (inactive) and -25.3% (inactive)
[5]; measured here: with BGB IC20, at 0.5 µM
  inhibition: -0.749% and -38.9%
[5]; measured here: with BGB IC20, at 5 µM
  inhibition: 44.9% and 11%
[5]; measured here: with cisplatin IC20, at 0.5 µM
  inhibition: 2.7% and -32%
[5]; measured here: with cisplatin IC20, at 5 µM
  inhibition: 37% and 41.2%
[5]; single agent, at 5 µM
  inhibition: 58.5% and 39.5%
[6]; at 0.5 µM
  inhibition: 94% (active) and 94.9% (active)
[6]; measured here: combination with BGB at IC20, at 0.5 µM
  inhibition: 94.8% and 95%
[6]; measured here: combination with cisplatin at IC20, at 0.5 µM
  inhibition: 91.9% and 95.1%
[7]; at 0.5 µM
  inhibition: 5.8% (inactive) and 2.84% (inactive)
[7]; measured here: combo with BGB at IC20, at 0.5 µM
  inhibition: 3.8% and -3.69%
[7]; measured here: combo with cisplatin at IC20, at 0.5 µM
  inhibition: 2.93% and 14.9%
[8]; at 0.5 µM
  inhibition: 2.58% (inactive) and -11.8% (inactive)
[8]; measured here: inhibition with BGB combination, at 0.05 µM
  inhibition: -5.13% and -19.7%
[8]; measured here: inhibition with cisplatin combination, at 0.05 µM
  inhibition: -18.9% and -14.7%
[9]; at 0.5 µM
  inhibition: 12% (inactive) and -3.14% (inactive)
[9]; [19]
  inhibition: 3.75% and 4.65%
[9]; [20]
  inhibition: 69.4% and 48.7%
[10]; at 0.5 µM
  inhibition: 2.72% (inactive) and -8.67% (inactive)
[10]; measured here: BGB combination, at 0.5 µM
  inhibition: 0.63% and 6.32%
[10]; measured here: BGB combination, at 5 µM
  inhibition: 12.4%
[10]; measured here: cisplatin combination, at 0.5 µM
  inhibition: -0.776% and -26.9%
[10]; measured here: cisplatin combination, at 5 µM
  inhibition: 1.99% and 20.7%
[11]; BGB combination, concentration series, at 5 µM
  inhibition: 34% and 13%
[11]; at 0.5 µM
  inhibition: 3.6% (inactive) and -10.5% (inactive)
[11]; cisplatin combination, concentration series, at 5 µM
  inhibition: 32.8% and 23%
[12]; at 0.5 µM
  inhibition: 13.7% (inactive) and -16.7% (inactive)
[12]; measured here: combo with BGB IC20, at 0.5 µM
  inhibition: 0.417% and -14%
[12]; measured here: combo with cisplatin IC20, at 0.5 µM
  inhibition: 20% and -36.2%
[13]; at 0.5 µM
  inhibition: -17.4% (inactive) and 8.96% (inactive)
[13]; cisplatin combination, at 0.5 µM
  inhibition: -38.6% and 6.07%
[13]; cisplatin combination, at 5 µM
  inhibition: 36.8% and 59.3%
[13]; measured here: BGB IC40 combination 0.05 uM, at 0.05 µM
  inhibition: -18.2% and 2.24%
[13]; single agent, at 5 µM
  inhibition: -9.05% and -4.51%
[14]; at 0.5 µM
  inhibition: 0.9% (inactive) and -15.3% (inactive)
[14]; cisplatin combo, at 5 µM
  inhibition: 44.7% and 68%
[14]; measured here: BGB IC40 combination, at 0.05 µM
  inhibition: 1.47% and -4.03%
[14]; [19]
  inhibition: 30.2% and -17.9%
[14]; single agent, at 5 µM
  inhibition: 8.81% and -20.7%
[15]; at 0.5 µM
  inhibition: 8.8% (inactive) and -39.7% (inactive)
[15]; [17]
  inhibition: 5.25% and -35.7%
[15]; [18]
  inhibition: 9.12% and -44.9%
[15]; single agent, at 0.05 µM
  inhibition: -7.3% and -43.1%
[15]; single agent, at 5 µM
  inhibition: 24% and -66.2%
